# From paper PMC12136788
# Numbering of substitutions follows the chain as printed. Over roughly 5,800 sequences, “enrichment r” has its median near 0.68; the highest 2% begin near 11. The full list was thinned out, with the highest values kept by preference.
# T1: UNK ZnF1-6 (called full-length) (human, UniProt Q9C0B0 30-357)
# T1 sequence: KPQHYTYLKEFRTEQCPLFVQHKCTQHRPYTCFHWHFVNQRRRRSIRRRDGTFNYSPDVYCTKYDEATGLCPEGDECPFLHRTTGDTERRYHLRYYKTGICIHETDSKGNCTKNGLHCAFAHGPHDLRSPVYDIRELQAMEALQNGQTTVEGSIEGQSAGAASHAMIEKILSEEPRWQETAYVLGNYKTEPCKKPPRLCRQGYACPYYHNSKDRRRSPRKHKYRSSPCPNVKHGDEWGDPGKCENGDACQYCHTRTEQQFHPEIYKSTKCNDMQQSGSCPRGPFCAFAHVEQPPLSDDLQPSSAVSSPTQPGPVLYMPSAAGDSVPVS
# B1: ENSG00000124766:be:win_2851|3pUTR|ENSG00000124766|bound_else_gene|NA|bound_elsewhere_windowed (ssRNA)
# RNA: GGGAGUUCUACAGUCCGACGAUCUAAUCAGAUGCCAUUUUAUAUGUGGACGUAUUUAUACUGGCCAAACAUAUUUUUUCUUUUGUCCCUUUUUUUCUUUCCUUUCUUUUUACUUCCUUUAUUUCUUUAUUCCUUCCUUUUCCUCAACAGAGGAUUGAGCAUCA
# B2: chr2:27041412:27041530:+|3pUTR|ENSG00000119777|msi1_unk|FALSE|overlapping (ssRNA)
# RNA: GGGAGUUCUACAGUCCGACGAUCACUUCAAAAUGCCCAGCCUGCCCCAAAUGCCUCUAAGCCCCUCCCUGUCCCCUCCCUUGUAGUCCUACUUCUUCCAACUUUCCAUUCCCCAUCAUGCUGGGGGUCUUGGUCACAAGGCUCCAACAGAGGAUUGAGCAUCA
# B3: chr7:158693335:158693439:-|CDS|ENSG00000146918|unk|total|mutant (ssRNA)
# RNA: GGGAGUUCUACAGUCCGACGAUCAAGGAAACAGAAAGAAGAAUUAUGGCAAAGGCUGAAGAAUUUAUUGACAGAUGUGUUGUCCGAAAGCCCAGUGGAUGGGUGGCAGGCCGUGGAAGCCCAGGGUGAAGACAAUAUGGAAACCAACAGAGGAUUGAGCAUCA
# B4: chr19:38730201:38730298:+|3pUTR|ENSG00000130402|msi1_unk|FALSE|overlapping (ssRNA)
# RNA: GGGAGUUCUACAGUCCGACGAUCCAGAGAAUUACUAUUUACUUUAUUAACUUACGGAUUUAUUAUAUAAAUAUAUAUUCACCUAGCAACAUAUCUCUGCCGUCUCUCCUGCUCUCAUAAUGAAGACAUAGCCGAUUCUCUGCCCAACAGAGGAUUGAGCAUCA
# B5: chr2:165880514:165880799:-|CDS|ENSG00000123607|control|control|control (ssRNA)
# RNA: GGGAGUUCUACAGUCCGACGAUCGAUGGCAUGGAAAUAUAGCAAUCGGACAAAUCCGGCAGUAGGUGAGUUUGGCAAUCACCUAGAUUUUUCACAGAAAAAUUAUGUUGUAUUUAUUAAUUUUCAUUUAAAUGCAUUUGAUUUCAACAGAGGAUUGAGCAUCA
# B6: chr3:58425360:58425463:+|3pUTR|ENSG00000168297|unk|FALSE|unique (ssRNA)
# RNA: GGGAGUUCUACAGUCCGACGAUCAGACAGCUCCUAGAAACAUUCCUCUUACAGUUCAUUUCUCUAAAGCAUUUUCUGAUUCUUAGAUAACUCCAAUUUUUGCUACCUUUAUCUUAGACAUUAACACUAUAGCCCAAAGCAUAGCAACAGAGGAUUGAGCAUCA
# B7: chr12:107752058:107752159:-|CDS|ENSG00000110851|unk|FALSE|unique (ssRNA)
# RNA: GGGAGUUCUACAGUCCGACGAUCUAACUCUAUAAAUGUUGAUGGUAAUACAGCAUUAUCUAUCACCAAUAACCCUUCAGCACUAGAUCCCUAUCAGUCCAAUGGAAAUGUUGGAUUAGAACCAGGCAUUGUUUCAAUAGACUCCAACAGAGGAUUGAGCAUCA
# B8: chr7:158734047:158734148:-|3pUTR|ENSG00000117868|msi1_unk|FALSE|overlapping (ssRNA)
# RNA: GGGAGUUCUACAGUCCGACGAUCCUACCCGGAACACACCCUCUCACAGACGUACCAAUGUUAUUUUUAUAAUUUCAUGGAUUUAGUUAUACAUACCUUAAUAGUUUUAUAAAAUUGUUGACAUUUCAGGCAAAUUUGGCCAAUCAACAGAGGAUUGAGCAUCA
# B9: ENSG00000136451:be:win_1351|CDS|ENSG00000136451|bound_else_gene|NA|bound_elsewhere_windowed (ssRNA)
# RNA: GGGAGUUCUACAGUCCGACGAUCCCAUUAUCCAUGACCUCUCCUUUAACACUCACUACCCCAGUCAACCUCCCCACCCCCGUCACUGCCCCAGUGAAUAUAGCACACCCUGUCACCAUCACAUCUCCAAUGAAUCUACCCACACAACAGAGGAUUGAGCAUCA
# B10: chr14:75059847:75060235:-|three_prime_utr|ENSG00000119640|control|control|control (ssRNA)
# RNA: GGGAGUUCUACAGUCCGACGAUCAACCACAUUAAAAAAAUAAAAAGGAUAACUGGAAAAUCCCAAAAUAUUUGGAAACCAUAUAGCACACUUACUUCUAAAAUUGUGGUAGAAUACAUAUAACAUAGAAAUUAUUGUUCUAACCAACAGAGGAUUGAGCAUCA
# B11: chr1:93180074:93180188:-|CDS|ENSG00000117500|unk|total|mutant (ssRNA)
# RNA: GGGAGUUCUACAGUCCGACGAUCCUGGCCGCUCUGCCUCCGGUGCUGCUGCCUGGGGCGGCCGGCUUCACACCUUCCCUCGACCGCGACUUCACCUUUACCCUUCCCGCCGGCCAGAAGGAGUGCUUCUACCAGCCCAUGCCCCAACAGAGGAUUGAGCAUCA
# B12: chr11:11963431:11963477:-|3pUTR|ENSG00000050165|msi1_unk|FALSE|overlapping (ssRNA)
# RNA: GGGAGUUCUACAGUCCGACGAUCUUGACACUGUCCCUCUUUGGCAGUUGCAUUAGUAACUUUGAAAGGUAUAUGACUGAGCGUAGCAUACAGGUUAACCUGCAGAAACAGUACUUAGGUAAUUGUAGGGCGAGGAUUAUAAAUCAACAGAGGAUUGAGCAUCA
# B13: chr11:130144177:130144243:+|3pUTR|ENSG00000084234|msi1_unk|total|mutant (ssRNA)
# RNA: GGGAGUUCUACAGUCCGACGAUCAUGAGGGUGUCCGCUGCUGCUUUCCUUCGGAAUCCAGUGCUUCCACAGAGAUCCGCCUGCCGCUUAUAUUUGACAUUCUUCACUGUCUGUUGUUUACCUACCGCCGCUUUUUACCGUUCACAACAGAGGAUUGAGCAUCA
# B14: chr8:47773456:47773635:-|3pUTR|ENSG00000253729|msi1_unk|FALSE|overlapping (ssRNA)
# RNA: GGGAGUUCUACAGUCCGACGAUCGUUUUUUCCUUUCAUUUUAUUCUCUUCUAGUUUUGACAUUUUAUGAUAGAUUUGCUCUCUAGAAGGAAACGUCUUUAUUUAGGAGGGCAAAAAUUUUGGUCAUAGCAUUCACUUUUGCUACAACAGAGGAUUGAGCAUCA
# B15: ENSG00000124766:be:win_2951|3pUTR|ENSG00000124766|bound_else_gene|NA|bound_elsewhere_windowed (ssRNA)
# RNA: GGGAGUUCUACAGUCCGACGAUCCUUUAUUCCUUCCUUUUCCUUUUUUUCUUUUUUUUUUCUUUUUUUUUUUUUUUUUUUGGUAGUUGUUGUUACCCACGCCAUUUUACGUCUCCUUCACUGAAGGGCUAGAGUUUUAACUUUCAACAGAGGAUUGAGCAUCA
# B16: chr1:965281:965395:+|3pUTR|ENSG00000187961|unk|FALSE|unique (ssRNA)
# RNA: GGGAGUUCUACAGUCCGACGAUCCCAUCCGUUCACGUCUCUGCAUCCAUUCCUUCAUGUCUUUAUUUAGUUGUUUAUUUAUUUAGUUAUUUAUCUUAUUUAUUGAGGGGUGAGGAGUGCCACGGCUGCCCGUUUACACCUUUACAACAGAGGAUUGAGCAUCA
# B17: chr1:965281:965395:+|3pUTR|ENSG00000187961|unk|total|mutant (ssRNA)
# RNA: B16 RNA with U67C, A68C, U83C, A84C
# B18: ENSG00000124766:be:win_3001|3pUTR|ENSG00000124766|bound_else_gene|NA|bound_elsewhere_windowed (ssRNA)
# RNA: GGGAGUUCUACAGUCCGACGAUCUUUUUUUGGUAGUUGUUGUUACCCACGCCAUUUUACGUCUCCUUCACUGAAGGGCUAGAGUUUUAACUUUUAAUUUUUUAUAUUUAAAUGUAGACUUUUGACACUUUUAAAAAACAAAAACAACAGAGGAUUGAGCAUCA
# B19: chr2:73730642:73730743:-|CDS|ENSG00000144034|unk|FALSE|unique (ssRNA)
# RNA: GGGAGUUCUACAGUCCGACGAUCUUCAGACGUAGGAAACAAUGGUUAAUGAUCUUGUGUUUUUUUUUUCAUUUUUUUUCUCUUAGAUUUCAGAGGCUUUGAAAAAAUUUGGUAUCUCAGCAAAUGACACUUCAAUUCUAAUUGCAACAGAGGAUUGAGCAUCA
# B20: chr1:17407970:17408071:-|3pUTR|ENSG00000179051|msi1|FALSE|unique (ssRNA)
# RNA: GGGAGUUCUACAGUCCGACGAUCGGGUACCGUUCUGCUGACCCAGCUCCCUUUAGUCACGUUUGCUUGGCUCUGGUACCAAAUAGUUGGGAUUACCGAAGAGUCCCCUUCCUUGCGUGUCAGCACGGAUGCUGUGACUGCCACCAACAGAGGAUUGAGCAUCA
# B21: chr4:138167974:138168075:-|3pUTR|ENSG00000151012|msi1|FALSE|unique (ssRNA)
# RNA: GGGAGUUCUACAGUCCGACGAUCCACAAAAUCUGCAUUGUCCAUGUGAGUAAAGUAAAAUAAUUCCUGUUAUUUUUUUCUGUUAGAAAUAAGUAUGGAGGAUAUGUUUUUAAAAAUUUAUGAGUUAAUUGAAAUAUCCAUAUACAACAGAGGAUUGAGCAUCA
# B22: chr10:62095068:62095169:+|3pUTR|ENSG00000150347|msi1|total|mutant (ssRNA)
# RNA: GGGAGUUCUACAGUCCGACGAUCCCAUUUGCUUCAAUUAAUUAUUUACCUUCCUGUGGAAUAAUAUAUAUAUAUAUAUUUAACCGAACCACCGACCGACCCGCCGAAUUCCGAUUAUAAAUGUGUGAGUGCAGAUUAUCCUGCCAACAGAGGAUUGAGCAUCA
# B23: chr10:62095068:62095169:+|3pUTR|ENSG00000150347|msi1|FALSE|unique (ssRNA)
# RNA: GGGAGUUCUACAGUCCGACGAUCCCAUUUGCUUCAAUUAAUUAUUUACCUUCCUGUGGAAUAAUAUAUAUAUAUAUAUUUAAUAGAACCAUAGAUAGACUAGUAGAAUUUAGAUUAUAAAUGUGUGAGUGCAGAUUAUCCUGCCAACAGAGGAUUGAGCAUCA
# Biological target: T1, UNK ZnF1-6 (called full-length)
# Experiment: nsRBNS (natural sequence RNA bind-n-seq); RBNS binding buffer (assumed for nsRBNS): 25 mM Tris pH 7.5, 150 mM KCl, 3 mM MgCl2, 0.01% Triton X-100, 500 ug/ml BSA, 20 U/ml SUPERase-In, 4 C; UNK is unkempt and MSI1 is Musashi-1; names of the RNAs are library labels; protein concentration not given here; high values mean tight binding
row,Binder,binding signal [enrichment R]
1,B1,8
2,B2,1.6
3,B3,1
4,B4,20.4
5,B5,0.541
6,B6,3.62
7,B7,0.391
8,B8,33.1
9,B9,1.83
10,B10,2.02
11,B11,0.868
12,B12,0.884
13,B13,0.644
14,B14,5.42
15,B15,35.6
16,B16,199
17,B17,5.63
18,B18,4.11
19,B19,1.44
20,B20,2
21,B21,1.08
22,B22,2.12
23,B23,15.6
